Measurements reported in ChEMBL document CHEMBL3988442, “University of Dundee, Small-Polar-MMV Screening Library” (2021).
Screen size: about 53,000 compounds; about 900 (1.7%) showed an effect of 50% or more. The full list was thinned out, with strong results kept by preference.

Tested on: Mycobacterium tuberculosis
Test: Cornell - Phenotypic assay to identify agents that inhibit growth of Mycobacterium tuberculosis
Assay type: functional
Parameters: scale not given: direction of the effect not stated beside the values
Settings: 10 mM as filed; unlikely as a test dose

Structure (SMILES)	Percent Effect [%]
Cc1noc(-c2cnc(NC(C)C)nc2-c2ccco2)c1C	32.42
CC(=O)Nc1cccc(OCCNC(=O)N(C)Cc2ccco2)c1	2.051
Cn1c(CCN2CCN(CCc3ccccc3)CC2)nc2ccccc21	76.94
Cl.Cl.O=C(CN1CCN(CC(O)C2CC2)CC1)NCc1ccc(F)cc1 (stereo not given)	12.18
CC(C)C(=O)N1CCC(c2c(C(N)=O)sc3ccccc23)C1 (stereo not given)	-20.56
Cc1cccc(C(=O)N2C[C@@H](OCc3ccncc3)[C@@H]3OCCC[C@@H]32)n1.O=C(O)C(F)(F)F.O=C(O)C(F)(F)F	29.52
CN(C)CC1(O)CCN(C(=O)Cc2ccc3c(c2)CCC3)C1 (stereo not given)	59.81
Cc1cnn(CCNCc2csc(C)n2)c1	2.389
CN1CCCC(c2nnc3n2CCN(S(=O)(=O)c2ccccc2Cl)C3)C1 (stereo not given)	2.1
CS(=O)(=O)c1ccc(-c2ccccc2C(=O)O)cc1	-4.334
CCCn1cc(Cl)c(C(=O)N2C[C@H]3C[C@H](OC)C[C@H]3C2)n1	4.304
COc1ccc2c(c1)CC(C1CCOCC1)N(C(=O)c1ccnn1C)C2 (stereo not given)	13.18
NCc1cnn(-c2ccccc2C(=O)NCc2ccccc2Cl)c1	-1.327
Cc1cc(NCCNS(C)(=O)=O)nc2cc3c(cc12)CCC3	-25.91
COC[C@@]12CCO[C@@H]1CCN(C(=O)Cc1ccccc1C)C2	7.914
Cc1cccc(NC(=O)C2CC(=O)n3cnnc3S2)c1 (stereo not given)	107.8
O=C1CO[C@H]2CN(Cc3cccc4[nH]ccc34)C[C@@H]2N1C1CCOCC1	103.3
CN(CCc1nccs1)C(=O)C1(C#N)CCCCC1	25.08
COCCNC(=O)c1cccnc1Sc1cc(OC)ccc1OC	-23.48
CC(C)NC(=O)Nc1ccc2c(c1)ncn2CC(=O)NCCN(C)C	-20.24
CC(=O)N1CCC(c2nccnc2Nc2ncc(C)s2)CC1	21.23
COCC1CN(Cc2ccc(OC)cc2)Cc2nn(C)cc21.O=C(O)C(F)(F)F (stereo not given)	102.7
O=C(c1cnc(-c2cccs2)s1)N1CCCC(n2ccnc2)C1 (stereo not given)	6.926
CN(C)CCNCCC(c1ccccc1)C1CCOC(C)(C)C1.O=C(O)C(=O)O (stereo not given)	21.42
O=C(Cn1ccnc1)N1C[C@@H]2CC[C@H](Oc3ccccc3F)[C@@H]2C1	-34.19
Cc1ccc2[nH]c(C3CCN(CC(N)=O)CC3)nc2c1	-20.2
O=C1COC2(CCN(Cc3ccco3)CC2)CN1Cc1cccnc1	24.6

Structure (SMILES)	Percent Effect [%]
c1cnc(N2CCCC(c3csc(Nc4cnccn4)n3)C2)nc1 (stereo not given)	29.09
O=C(NCC[S+]([O-])c1ccccc1)c1ccc2[nH]c(=O)[nH]c2c1 (stereo not given)	15.24
CC1(c2ccccc2)CCCN(Cc2cncn2C2CC2)C1 (stereo not given)	-6.001
CCN1c2ccc(-c3cncn3CCCn3ccnc3C)cc2CC1C.Cl (stereo not given)	54.49
COC(=O)[C@]12CNC[C@H]1CN(Cc1nc(C)c[nH]1)C2	-13.35
Cc1cccc(C)c1NC(=O)CC(CN1CCN(C)CC1)C(=O)O (stereo not given)	68.43
CCS(=O)(=O)NCCCNc1cc(N2CCCC2CO)ncn1 (stereo not given)	22.16
O=C(Nc1ccccc1)c1ccc(NCc2ccncc2)nn1	71.71
Cc1c[nH]c(CN(C)C(=O)[C@]23CNC[C@H]2CNC3)n1	-19.02
c1ccc(-c2nnc(CN3C[C@@H]4CC[C@H](C3)N(CC3CCC3)C4)o2)cc1	34.96
OCCn1nccc1C1CCN(CCOc2ccccc2Cl)CC1	-31.74
COc1cccc(CN2CCCC(Cn3nc(C)nc3C)C2)c1 (stereo not given)	16.57
Cc1noc(NC(=O)c2ccc(F)cc2)n1	2.649
Cc1ccc(CN2CCCC(c3cnccn3)C2)s1 (stereo not given)	14.09
CN(C(=O)Cn1nnnc1C(C)(C)C)c1ccccc1	-5.466
CC(=O)Nc1nc(C(=O)N2CCC(Nc3cccnn3)CC2)cs1	-42.9
COCCN1CCC(c2cncc(N(C)C)n2)CC1	-17.24
Cc1ccc(Br)cc1NC(=O)NCC(O)CO (stereo not given)	-28.33
CCCC(=O)N1CCOC2(COCCN(CC(=O)NC)C2)C1.O=C(O)C(F)(F)F (stereo not given)	6.771
CC[C@@H]1N(CC2CC2)CCC[C@]12CCC(=O)N2CCOC.O=C(O)C(F)(F)F	52.28
CCc1ccc(C(=O)NCCNc2ncccn2)cc1	-25.5
COc1cccc(CNCc2ccccc2Cl)c1O	-0.8125
CCc1ccccc1-n1nnc(C(=O)O)c1-c1ccccn1	8.629
Cc1ccc(C(=O)Nc2nc(C)no2)cc1	27.63
CCn1cc(CN2CCCN(C(=O)CCc3ccccc3)CC2)cn1	-0.8409
CN1C(=O)C2(CCN(C(=O)C3CCOCC3)CC2)c2ccccc21	10.41
CC(C)n1ccc2c(NC(=O)c3n[nH]c4c3CCC4)cccc21	48.39

Structure (SMILES)	Percent Effect [%]
CS(=O)(=O)CCn1ccc(NC(=O)Cc2ccccc2F)n1	11.43
COc1ccc2c(c1)CN(c1nc(C)cc(C)n1)CC2	63.12
Cc1ccc(CNCc2cccc3cn[nH]c23)c(OC2CCOC2)c1 (stereo not given)	31.88
O=C(Cc1ccon1)Nc1cncc(Br)c1O	58.04
CC(C)=CCN1C[C@@H]2CN(C(=O)c3cnccc3C)C[C@]2(C(=O)O)C1	13.3
CCc1cc(O)n2nc(C3CCN(C(=O)c4ccccn4)CC3)cc2n1	37.19
O=C1CC(c2ccccc2Br)c2sc(N3CCOCC3)nc2N1 (stereo not given)	44.02
CNc1cc(-c2cccc(CN)c2)c2cc[nH]c2n1	80.74
CNc1ncc(CN(C)c2nccc(CCC(F)(F)F)n2)cn1	50.32
CC(=O)N1CCCC1c1ccnc(Nc2cncnc2)n1 (stereo not given)	-12.16
Cc1cc(CN2CC[C@H]3C[C@@H](c4nc(C5CC5)cs4)O[C@@H]3C2)no1	0.1287
CNc1nc(CS(=O)(=O)c2ccccc2)cs1	106.2
Cc1c(Br)cccc1C(=O)Nc1cc(C(N)=O)n(C)c1	2.948
CNc1ncc2c(n1)CN(CCc1ccc(Cl)cc1)C2=O	6.698
CCn1nccc1CN(C)C(=O)Cn1nc(C)c(C)c1C	1.975
N#Cc1cccc(NC2CC(=O)N(CCCc3ccccc3)C2)n1 (stereo not given)	2.519
Cc1nc(Nc2cnccn2)cc(C2CCN(c3ncccn3)C2)n1 (stereo not given)	-14.64
Cc1cnc(NS(=O)(=O)c2cccc(C#N)c2)s1	-17.84
CN(C)c1cc(C2CCCN(S(=O)(=O)C3CCCC3)C2)ccn1 (stereo not given)	15.85
CNC(=O)C1(C)CN(Cc2cn(C)c3ccc(F)cc23)CCO1 (stereo not given)	75.75
CCn1nc(C)c2nc(C)nc(NCCc3ccc(C)cc3)c21	87.9
COc1ccc(OCc2cc(C(=O)N3CC=CC3)n[nH]2)c(Cl)c1	40.41
Cc1cc(CN2CCN(Cc3ccc(C#N)cc3F)CC2)no1	-3.509
Cc1ccc(NC(=O)CNc2cccc(C(N)=O)c2C)c(C)c1	-29.06
COc1ccc(NC(=O)N2CCC(c3nnc[nH]3)CC2)cc1C	16.56
Cc1nccn1C1CCCN(C(=O)c2ccc3c(c2)nc(C)n3C)C1 (stereo not given)	-4.275
Cc1noc(C(C)Nc2ccc3c(c2)CCC3)n1 (stereo not given)	-0.4193

Structure (SMILES)	Percent Effect [%]
CCC(NC(=O)c1nn(C)cc1C(=O)O)c1ccc(C)cc1 (stereo not given)	2.527
Cn1cc(N2C(=O)CC[C@@H]3[C@H]2CCN3Cc2cccc(C#N)c2)cn1.O=C(O)C(F)(F)F.O=C(O)C(F)(F)F	14.16
CC(C)Cc1cc(NC(=O)c2ccccc2F)n(C)n1	11
Cc1cc(-c2cnc(NC3CC3)nc2-c2ccco2)on1	47.86
COc1ccc(C(=O)NS(=O)(=O)c2cc(Cl)sc2Cl)cc1OC(F)F	76.92
CN(C)c1nc2c(c(N3CCc4ccccc4C3)n1)CCNC2	60.07
O=C(CC(SC1CCCCC1)C(=O)O)c1ccc(Br)cc1 (stereo not given)	52.8
CCOCC(=O)N1CCCn2c(CN3CCOCC3)nnc2C1	18.04
CCC(CC)CN1CCN(CC(=O)Nc2ccc3nsnc3c2)CC1	23.66
Fc1cnc(N2CC3(CCN(Cc4ccsc4)C3)C2)nc1.O=C(O)C(F)(F)F	30.35
Cc1nn(C)c(N(C)C)c1CNCC(O)c1ccccc1 (stereo not given)	-2.094
CC(=O)OC1CN(c2nc3c(C(F)(F)F)cccc3s2)C1	5.311
Cc1nn(C)c2nc(NCCCN3CCCC(CO)C3)sc12 (stereo not given)	5.889
O=C(CN1CCCC1Cn1cncn1)Nc1nccs1 (stereo not given)	20.94
c1ccc(CN2CCC(c3nccnc3-n3ccnc3)CC2)cc1	-13.47
CC(C)c1nc(C2CCCN2CCCc2nc3ccccc3o2)no1 (stereo not given)	73.44
Cc1cc(CS(=O)(=O)C(C)C(=O)N(C)c2ccccc2)on1 (stereo not given)	-17.42
O=C(NCC1(O)COCCN(Cc2cccc(O)c2)C1)c1ccccn1 (stereo not given)	-47.38
CC(C)n1nccc1NC(=O)CN1CCc2sccc2C1	2.695
Cc1noc(C2(C)CCN(C(=O)C(C)C)CC2)n1	-18.49
COc1cc(NCc2ccc(Cl)cc2)c(-c2nn[nH]n2)cc1OC	107.2
O=C(NCc1ccccc1Cn1cncn1)C1CCCC1	0.5526
Cc1cc(NCCCNc2cccnc2)n2nc(C)c(C)c2n1	31.25
COc1cc2nc(NCc3scnc3C)nc(N)c2cc1OC	13.16
